# Assay results from PubChem BioAssay (NCATS).
# Inconclusive results are not listed. Activity calls are given as the source filed them. Calls follow the shape of the dose curve; as a rule, active = well fitted cell-killing curve with a large enough effect; inconclusive = small, poorly fitted or top-dose-only effect, or effect the other way; inactive = no such curve, though single readings can be large or run the other way.
# Test: Quantitative High-Throughput drug screen in 47 multiple myeloma cell lines against the NCATS MIPE library collection: Karpas620_DSMZ cell viability assay (AID 1918959); also: nearly all actives have a fitted effect of over 30% in size
# Conditions: Karpas620 myeloma viability, CellTiter-Glo ATP luminescence, 48 h; series mostly up to 45.8 µM; viability (% of DMSO): at the top concentration
# Source text: PI: Beverly A. Mock Ph.D.
# Laboratory of Cancer Biology and Genetics,
# Center for Cancer Research, National Cancer Institute,
# National Institute of Health, Bethesda, Maryland
# Drug resistance and disease progression are common in multiple myeloma (MM) patients, underscoring the need for new therapeutic combinations. […] We hypothesized that effective combinations would reduce MYC expression and enhance p16 activity. […] These preclinical data identify potentially useful drug combinations for evaluation in drug-resistant MM and reveal potential mechanisms of combined drug sensitivity.
# Described herein is the primary MIPE qHTS used to cherrypick compounds. Validated compounds were then further tested for potential synergistic activiy.
# [1] Peat TJ, Gaikwad SM, Dubois W, Gyabaah-Kessie N, Zhang S, Gorjifard S, Phyo Z, Andres M, Hughitt VK, Simpson RM, Miller MA, Girvin AT, Taylor A, Williams D, D'Antonio N, Zhang Y, Rajagopalan A, Flietner E, Wilson K, Zhang X, Shinn P, Klumpp-Thomas C, McKnight C, Itkin Z, Chen L, Kazandijian D, Zhang J, Michalowski AM, Simmons JK, Keats J, Thomas CJ, Mock BA. Drug combinations identified by high-throughput screening promote cell cycle transition and upregulate Smad pathways in myeloma. Cancer Lett. 2023 Aug 1;568:216284. doi: 10.1016/j.canlet.2023.216284. Epub 2023 Jun 24. PMID: 37356470; PMCID: PMC10408729.
# SEQUENCE No. (e.g., 1, 2, 3, etc.); […] (e.g., Cells, Incubation, Reagent, etc.); VALUE and DESCRIPTION.
# 1; Cells; 5 uL; white, solid bottom 1536-well Greiner assay plate.
# 2; Compounds; 23 nL; Kalypsis pin tool (Wako USA) equipped with a 1536-well pin head to transfer to the assay plates.
# 3; Incubation; 48 hours; 37C incubation.
# 4; Reagent;5uL; CellTiter Glo (Promega).
# 5; Detector; 425V; Luminescence; Viewlux PerkinElmer.
# NOTES (numbers refer to Sequence numbers above)
# 1. The cell-based screening methods employed in this study were like those previously published. Briefly, the corresponding myeloma cell lines were screened in 1,536-well plates with 500 cells, 5-uL per well for inhibition of cell viability (assessed by measuring ATP levels with CellTiterGlo).
# 2. NCATS MIPE 4.0 library of approved and investigational drugs were added using the Kalypsis pin tool. Wells treated with DMSO only for 100% viability and media only wells for 0% viability were used as controls.
# 3. The assay plates were covered and incubated for 48 hours in a 37C, 5% CO2 incubator with controlled humidity.
# 4. After 48 hours, CellTilter-GloTM luminescent substrate mix (Promega) reagent was added to the assay plate and plates we incubated for 5 min at room temperature.
# 5. Signal was measured as median relative luminescence units on a ViewLux (PerkinElmer) multiplate reader.
# [1] Heske CM, Davis MI, Baumgart JT, Wilson K, Gormally MV, Chen L, Zhang X, Ceribelli M, Duveau DY, Guha R, Ferrer M, Arnaldez FI, Ji J, Tran HL, Zhang Y, Mendoza A, Helman LJ, Thomas CJ. Matrix Screen Identifies Synergistic Combination of PARP Inhibitors and Nicotinamide Phosphoribosyltransferase (NAMPT) Inhibitors in Ewing Sarcoma. Clin Cancer Res. 2017 Dec 1;23(23):7301-7311. doi: 10.1158/1078-0432.CCR-17-1121. Epub 2017 Sep 12. PMID: 28899971; PMCID: PMC6636827.
# Potency is read from the fitted curve at half-maximal effect.
SMILES,viability (% of DMSO),Potency
COc1ccc(CC2c3cc(OC)c(OC)cc3CC[N+]2(C)CCC(=O)OCCCCCOC(=O)CC[N+]2(C)CCc3cc(OC)c(OC)cc3C2Cc2ccc(OC)c(OC)c2)cc1OC (stereo not given),107% [at 5.15 µM] (inactive),
CC(C)Nc1cc(C(F)(F)F)cc2nc(NC(=O)c3cccnc3)nn12,107% (inactive),
CC(C)(C)NC(=O)[C@H]1CN(Cc2cccnc2)CCN1C[C@@H](O)C[C@@H](Cc1ccccc1)C(=O)N[C@H]1c2ccccc2C[C@H]1O,125% (inactive),
Cc1[nH]nc2ccc(-c3cncc(OC[C@@H](N)Cc4ccccc4)c3)cc12,,2090 nM (active)
Fc1cc(-c2cccc3ncc(-c4cnn(C5CCNCC5)c4)nc23)cc(F)c1CN1CCOCC1,,7430 nM (active)
O=C(O)CCCc1c[nH]c2ccccc12,103% (inactive),
CNC(=O)c1ccc(-c2cnc3ncc(Cc4ccc5ncccc5c4)n3n2)cc1F,104% (inactive),
CN1CCC(CNc2ccc3ncc(-c4cccc(OC(F)(F)F)c4)n3n2)CC1,,10500 nM (active)
Cc1cn2cc(C(=O)N(C)CCO)cc(N[C@@H]3CCOc4cccc(C)c43)c2n1,99.2% (inactive),
CN1CCN(c2cc(C(=O)Nc3ccc4c(c3)-c3c(c(C(N)=O)nn3-c3ccc(F)cc3)CC4)c(Cl)cn2)CC1,,23500 nM (active)
COc1cc2c(Oc3ccc4[nH]c(C)cc4c3F)ncnc2cc1OCCCN1CCCC1,,2960 nM (active)
CC(C)c1cc(-c2n[nH]c(=O)n2-c2ccc3c(ccn3C)c2)c(O)cc1O,,29.6 nM (active)
C=CC(=O)Nc1cccc(Oc2nc(Nc3ccc(N4CCN(C)CC4)cc3)ncc2Cl)c1,,5260 nM (active)
COc1cc2ncnc(Nc3ccc(F)c(Cl)c3)c2cc1NC(=O)C=CCN1CCCCC1,,2960 nM (active)
O=C(CCCCCCC(=O)Nc1ccc([C@H]2O[C@@H](CSc3nc(-c4ccccc4)c(-c4ccccc4)o3)C[C@@H](c3ccc(CO)cc3)O2)cc1)NO,108% (inactive),
CC(C)(C)OC(=O)Nc1ccc(-c2cc(C(=O)NCCCCCCC(=O)NO)no2)cc1,,2350 nM (active)
CCS(=O)(=O)c1cccc(-c2cc(C(=O)NC3CCN(C)CC3)c(C)c3[nH]c4ncc(C)cc4c23)c1,,1660 nM (active)
Nc1ccccc1NC(=O)c1ccc(CNc2nccc(-c3cccnc3)n2)cc1,,1660 nM (active)
CCC(=C(c1ccccc1)c1ccc(OCCN(C)C)cc1)c1ccccc1,,23500 nM (active)
CC1=C(CO)C(=O)O[C@@H]([C@@H](C)[C@H]2CC[C@H]3[C@@H]4C[C@H]5O[C@]56[C@@H](O)C=CC(=O)[C@]6(C)[C@@H]4CC[C@]23C)C1,119% (inactive),

SMILES,viability (% of DMSO),Potency
CNC(=O)CN1CCC(Oc2cc3c(Nc4cccc(Cl)c4F)ncnc3cc2OC)CC1,,1 nM (active)
NCC(=O)Nc1ccc(-n2nc(C(F)(F)F)cc2-c2ccc3c(ccc4ccccc43)c2)cc1,112% (inactive),
Cc1nc2ccc(CN(C)c3ccc(C(=O)N[C@@H](CCC(=O)O)C(=O)O)s3)cc2c(=O)[nH]1,106% (inactive),
O=c1[nH]nc(Sc2ncc([N+](=O)[O-])s2)n1-c1ccc2c(c1)OCCO2,,2640 nM (active)
COc1cc2nccc(Oc3ccc(NC(=O)C4(C(=O)Nc5ccc(F)cc5)CC4)cc3)c2cc1OC,,5260 nM (active)
CC(C)c1ccc(Cn2ccc3c4c(N)nc(NC5CC5)nc4ccc32)cc1,,1050 nM (active)
Cc1cn(-c2cc(NC(=O)c3ccc(C)c(Nc4nccc(-c5cccnc5)n4)c3)cc(C(F)(F)F)c2)cn1,100% (inactive),
CC(C)C[C@H](NC(=O)CNC(=O)c1cc(Cl)ccc1Cl)B(O)O,,118 nM (active)
CN1CC[C@@H](c2c(O)cc(O)c3c(=O)cc(-c4ccccc4Cl)oc23)[C@@H](O)C1,,93.5 nM (active)
Clc1cccc(-c2nnnn2Cc2cccnc2)c1Cl,99.3% (inactive),
Cn1cncc1[C@@](N)(c1ccc(Cl)cc1)c1ccc2c(c1)c(-c1cccc(Cl)c1)cc(=O)n2C,,5900 nM (active)
Cn1c(CNc2ccc(C(=N)N)cc2)nc2cc(C(=O)N(CCC(=O)O)c3ccccn3)ccc21,116% [at 23.2 µM] (inactive),
COc1cc(C(=O)N2CCC(N3CCN(C)CC3)CC2)ccc1Nc1ncc2c(n1)N(C)c1ccccc1C(=O)N2C,,3320 nM (active)
COc1cc(OC2CCN(C)CC2)ccc1Nc1ncc2c(n1)n(C1CCCC1)c(=O)n2C,,23500 nM (active)
CC(C)c1noc(N2CCC(COc3ccc(-c4ccc(S(C)(=O)=O)cc4)nc3)CC2)n1,88% (inactive),
Cc1nc(Nc2n[nH]c3c2CN(C(=O)N[C@H](CN(C)C)c2ccccc2)C3(C)C)c2sccc2n1,,2640 nM (active)
COc1ccc(OC)c(-c2nnc3ccc(-c4ccc(OC)c(O[C@@H]5CCOC5)c4)nn23)c1,,8330 nM (active)
CC1(C)CC(=O)c2c(C(F)(F)F)nn(-c3ccc(C(N)=O)c(NC4CCC(OC(=O)CN)CC4)c3)c2C1 (stereo not given),,264 nM (active)
Cc1ccc(NC(=O)C2(c3ccc4c(c3)OC(F)(F)O4)CC2)nc1-c1cccc(C(=O)O)c1,,166 nM (active)
CC(C)(O)c1cc2nc(-c3cnc(N)nc3)nc(N3CCOCC3)c2s1,,166 nM (active)
